Measurements as given in the supplement of paper PMC10849652.
Targets with a hit are over-represented here; the source holds about 8,800 in all. About 0.5% of all pairs of compound and target were hits. Values without a mark were called inactive.

Legend:
Assay in all cases: log2 fold change, soluble protein after heating vs DMSO (PISA); higher = thermal stabilisation; K562 lysate, 10 uM; active = over 0.2 and 3.5 SD of the protein, either way, in both replicates (recomputed)
[1] = compound: CN1CC[C@H](c2c(O)cc(O)c3c(=O)cc(-c4ccccc4Cl)oc23)[C@H](O)C1 [alvocidib]
How it was run: (§1)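 Log-two fold change in thermal stability relative to solvent controls is reported from duplicates. For each sample, crude K562 extract from dounce-homogenised pellets in PBS pH 7.4 with 1 mM MgCl2, at 1 mg/mL protein, was treated with 10 μM compound for 30 min. Aliquots heated for 3 min across 48°C-58°C were pooled, brought to 0.5% NP-40 at 4°C and cleared at 21,000xg for 90 min. The supernatant was quantified by TMTpro 16plex LC-MS/MS with channel sums equalised.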

[2] = compound: CN1CCc2c(c3ccccc3n2Cc2ccc(C(=O)NO)cc2)C1 [Tubastatin A]
How it was run: as §1

[3] = compound: CNC(=O)C1=CC=CC=C1NC2=NC(=NC=C2Cl)NC3=C(C=C(C=C3)N4CCOCC4)OC
How it was run: as §1

[4] = compound: CNC(=O)c1ccc(Nc2ncc(C(F)(F)F)c(NCc3nccnc3N(C)S(C)(=O)=O)n2)cc1 [defactinib]
How it was run: as §1

[5] = compound: CNc1nc(-c2ccc3c(N)n[nH]c3c2)cc(N2C[C@@H](C(=O)NC3CCCCC3)CC[C@H]2C)n1
How it was run: as §1

[6] = compound: COC(=O)N[C@@H](C)CNc1nccc(-c2cn(C(C)C)nc2-c2cc(Cl)cc(NS(C)(=O)=O)c2F)n1 [encorafenib]
How it was run: as §1

[7] = compound: COC(=O)[C@H](CCSC)NC(=O)C1=C(C=C(C=C1)NC[C@H](CS)N)C2=CC=CC=C2
How it was run: as §1

[8] = compound: COc1cc(Nc2ncc3c(n2)-c2ccc(Cl)cc2C(c2c(F)cccc2OC)=NC3)ccc1C(=O)O [alisertib]
How it was run: as §1

[9] = compound: COc1cc2nc(-c3cc(F)ccc3O)nc(N[C@@H]3CNC[C@H]3C(C)(C)O)c2cc1OC
How it was run: as §1

[10] = compound: COc1cc2ncnc(Nc3ccc(F)c(Cl)c3)c2cc1OCCCN1CCOCC1 [gefitinib]
How it was run: as §1

[11] = compound: CS(=O)(=O)CCNCc1ccc(-c2ccc3ncnc(Nc4ccc(OCc5cccc(F)c5)c(Cl)c4)c3c2)o1 [lapatinib]
How it was run: as §1

[12] = compound: CS(=O)(=O)N1CCN(Cc2cc3nc(-c4cccc5[nH]ncc45)nc(N4CCOCC4)c3s2)CC1 [pictilisib]
How it was run: as §1

[13] = compound: C[C@@H](Oc1cc(-c2cnn(C3CCNCC3)c2)cnc1N)c1c(Cl)ccc(F)c1Cl [crizotinib]
How it was run: as §1

[14] = compound: C[C@H](C1=CC=C(C=C1)C(=O)NC2=C3C=CNC3=NC=C2)N
How it was run: as §1

[15] = compound: C[C@H](Nc1ncnc2nc[nH]c12)c1cc2cccc(Cl)c2c(=O)n1-c1ccccc1 [duvelisib]
How it was run: as §1

[16] = compound: Cc1cc(Nc2cc(CN3CCOCC3)c3nc(C)c(Cc4ccc(Cl)cc4F)n3n2)n[nH]1 [gandotinib]
How it was run: as §1

[17] = compound: Cc1cc(Nc2cc(N3CCN(C)CC3)nc(Sc3ccc(NC(=O)C4CC4)cc3)n2)n[nH]1 [tozasertib]
How it was run: as §1

[18] = compound: Cc1ccc(-n2nc(C(C)(C)C)cc2NC(=O)Nc2ccc(OCCN3CCOCC3)c3ccccc23)cc1 [doramapimod]
How it was run: as §1

[19] = compound: Cc1ccc(NC(=O)c2ccc(CN3CC[C@H](N(C)C)C3)c(C(F)(F)F)c2)cc1Nc1nccc(-c2cncnc2)n1 [bafetinib]
How it was run: as §1

[20] = compound: Cc1cccc(CC(=O)N2CCc3c2ccc(-c2cn(C)c4ncnc(N)c24)c3F)n1
How it was run: as §1

RNF213, A0A0A0MTC1
log2 fold change [1]: -0.003 | log2 fold change [2]: -0.081 | log2 fold change [3]: 0.023 | log2 fold change [4]: -0.02 | log2 fold change [5]: -0.04 | log2 fold change [6]: 0.054 | log2 fold change [7]: -0.061 | log2 fold change [8]: 0.013 | log2 fold change [9]: 0.012 | log2 fold change [10]: -0.012 | log2 fold change [11]: -0.012 | log2 fold change [12]: -0.014 | log2 fold change [13]: -0.064 | log2 fold change [14]: -0.043 | log2 fold change [15]: 0.008 | log2 fold change [16]: -0.123 | log2 fold change [17]: 0.043 | log2 fold change [18]: 0.033 | log2 fold change [19]: -0.066 | log2 fold change [20]: 0.052

RTN4IP1 (UniProt Q8WWV3)
Sequence of UniProt Q8WWV3 (Q8WWV3 whole entry, looked up): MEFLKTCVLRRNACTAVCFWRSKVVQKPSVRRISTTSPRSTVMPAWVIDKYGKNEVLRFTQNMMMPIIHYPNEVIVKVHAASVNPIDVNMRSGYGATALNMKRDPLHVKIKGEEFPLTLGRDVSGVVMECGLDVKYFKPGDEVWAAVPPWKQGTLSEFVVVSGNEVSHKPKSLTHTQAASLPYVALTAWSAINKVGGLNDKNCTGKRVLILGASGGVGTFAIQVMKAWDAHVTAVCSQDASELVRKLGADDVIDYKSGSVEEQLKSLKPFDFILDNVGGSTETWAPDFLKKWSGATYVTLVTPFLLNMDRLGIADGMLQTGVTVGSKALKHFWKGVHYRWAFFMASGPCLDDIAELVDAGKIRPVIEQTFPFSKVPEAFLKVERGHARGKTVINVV
log2 fold change [1]: 0.042 | log2 fold change [2]: -0.079 | log2 fold change [3]: 0.036 | log2 fold change [4]: -0.014 | log2 fold change [5]: 0 | log2 fold change [6]: -0.021 | log2 fold change [7]: 0.003 | log2 fold change [8]: -0.111 | log2 fold change [9]: 0.019 | log2 fold change [10]: 0.196 | log2 fold change [11]: -0.02 | log2 fold change [12]: 0.017 | log2 fold change [13]: -0.021 | log2 fold change [14]: 0.056 | log2 fold change [15]: 0.072 | log2 fold change [16]: -0.057 | log2 fold change [17]: 0.009 | log2 fold change [18]: -0.016 | log2 fold change [19]: 0.059 | log2 fold change [20]: -0.048

REL isoform 2 (UniProt Q04864)
Sequence of UniProt Q04864 (Q04864 whole entry, looked up): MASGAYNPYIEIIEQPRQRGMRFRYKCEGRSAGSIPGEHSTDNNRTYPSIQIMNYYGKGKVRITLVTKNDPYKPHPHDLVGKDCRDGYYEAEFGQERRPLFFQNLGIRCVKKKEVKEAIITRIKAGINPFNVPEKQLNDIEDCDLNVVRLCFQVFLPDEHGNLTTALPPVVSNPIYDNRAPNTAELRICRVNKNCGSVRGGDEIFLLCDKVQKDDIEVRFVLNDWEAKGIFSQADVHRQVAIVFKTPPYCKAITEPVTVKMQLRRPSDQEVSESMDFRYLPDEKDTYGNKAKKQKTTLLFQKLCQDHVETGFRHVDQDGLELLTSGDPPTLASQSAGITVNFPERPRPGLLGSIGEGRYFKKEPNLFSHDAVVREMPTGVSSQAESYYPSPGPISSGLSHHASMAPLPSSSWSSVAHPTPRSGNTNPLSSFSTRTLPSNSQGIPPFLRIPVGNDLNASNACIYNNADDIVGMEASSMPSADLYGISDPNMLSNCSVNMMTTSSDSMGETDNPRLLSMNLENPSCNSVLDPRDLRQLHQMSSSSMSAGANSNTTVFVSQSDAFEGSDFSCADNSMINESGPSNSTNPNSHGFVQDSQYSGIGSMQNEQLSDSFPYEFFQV
log2 fold change [1]: 0.061 | log2 fold change [2]: -0.126 | log2 fold change [3]: 0.003 | log2 fold change [4]: 0.023 | log2 fold change [5]: -0.056 | log2 fold change [6]: 0.012 | log2 fold change [7]: 0.029 | log2 fold change [8]: -0.003 | log2 fold change [9]: -0.019 | log2 fold change [10]: 0.029 | log2 fold change [11]: 0.014 | log2 fold change [12]: 0.005 | log2 fold change [13]: -0.025 | log2 fold change [14]: 0.32 (active) | log2 fold change [15]: 0.001 | log2 fold change [16]: 0.074 | log2 fold change [17]: 0.052 | log2 fold change [18]: 0.023 | log2 fold change [19]: -0.04 | log2 fold change [20]: -0.072

RANBP6 (UniProt O60518)
log2 fold change [1]: -0.033 | log2 fold change [2]: -0.07 | log2 fold change [3]: 0.008 | log2 fold change [4]: 0.047 | log2 fold change [5]: 0.014 | log2 fold change [6]: -0.027 | log2 fold change [7]: 0.057 | log2 fold change [8]: 0.063 | log2 fold change [9]: 0.046 | log2 fold change [10]: 0.008 | log2 fold change [11]: -0.007 | log2 fold change [12]: -0.005 | log2 fold change [13]: -0.125 | log2 fold change [14]: -0.067 | log2 fold change [15]: 0.019 | log2 fold change [16]: -0.01 | log2 fold change [17]: 0.012 | log2 fold change [18]: 0.039 | log2 fold change [19]: 0.016 | log2 fold change [20]: 0.148

RDH10 (UniProt Q8IZV5)
Sequence of UniProt Q8IZV5 (Q8IZV5 whole entry, looked up): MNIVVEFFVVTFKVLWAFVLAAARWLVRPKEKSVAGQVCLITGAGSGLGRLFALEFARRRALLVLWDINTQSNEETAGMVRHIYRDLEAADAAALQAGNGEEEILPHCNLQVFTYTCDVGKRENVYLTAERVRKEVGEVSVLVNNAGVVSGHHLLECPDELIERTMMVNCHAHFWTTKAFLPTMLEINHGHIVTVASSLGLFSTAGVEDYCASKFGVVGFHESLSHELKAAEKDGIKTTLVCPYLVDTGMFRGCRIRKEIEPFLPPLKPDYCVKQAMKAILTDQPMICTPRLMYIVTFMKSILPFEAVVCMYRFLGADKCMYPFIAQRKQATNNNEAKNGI
log2 fold change [1]: -0.013 | log2 fold change [2]: 0.015 | log2 fold change [3]: 0.069 | log2 fold change [4]: 0.009 | log2 fold change [5]: -0.013 | log2 fold change [6]: -0.001 | log2 fold change [7]: 0.346 (active) | log2 fold change [8]: 0.037 | log2 fold change [9]: 0.007 | log2 fold change [10]: -0.004 | log2 fold change [11]: 0.004 | log2 fold change [12]: -0.035 | log2 fold change [13]: 0.062 | log2 fold change [14]: -0.039 | log2 fold change [15]: 0.022 | log2 fold change [16]: 0.055 | log2 fold change [17]: -0.032 | log2 fold change [18]: -0.012 | log2 fold change [19]: 0.001 | log2 fold change [20]: 0.043

QTRT2 isoform 4 (UniProt Q9H974)
Sequence of UniProt Q9H974 (Q9H974 whole entry, looked up): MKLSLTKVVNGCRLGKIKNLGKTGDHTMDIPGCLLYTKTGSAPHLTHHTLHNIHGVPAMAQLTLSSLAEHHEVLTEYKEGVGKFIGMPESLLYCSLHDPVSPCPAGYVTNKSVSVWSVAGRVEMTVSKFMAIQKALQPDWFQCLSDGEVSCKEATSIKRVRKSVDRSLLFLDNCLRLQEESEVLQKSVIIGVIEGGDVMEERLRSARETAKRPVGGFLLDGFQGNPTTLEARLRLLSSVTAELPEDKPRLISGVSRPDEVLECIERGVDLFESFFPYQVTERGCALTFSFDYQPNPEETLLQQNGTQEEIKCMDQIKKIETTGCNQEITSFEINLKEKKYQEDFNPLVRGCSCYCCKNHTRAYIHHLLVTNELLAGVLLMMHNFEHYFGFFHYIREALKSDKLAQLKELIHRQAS
log2 fold change [1]: -0.105 | log2 fold change [2]: 0.003 | log2 fold change [3]: 0.018 | log2 fold change [4]: -0.014 | log2 fold change [5]: 0 | log2 fold change [6]: -0.018 | log2 fold change [7]: -0.044 | log2 fold change [8]: 0.016 | log2 fold change [9]: 0.008 | log2 fold change [10]: 0.031 | log2 fold change [11]: -0.016 | log2 fold change [12]: -0.037 | log2 fold change [13]: -0.018 | log2 fold change [14]: -0.297 (active) | log2 fold change [15]: -0.008 | log2 fold change [16]: 0.185 | log2 fold change [17]: 0.003 | log2 fold change [18]: -0.029 | log2 fold change [19]: -0.089 | log2 fold change [20]: 0.256 (active)

RAPGEF4 (UniProt Q8WZA2)
Sequence of UniProt Q8WZA2 (Q8WZA2 whole entry, looked up): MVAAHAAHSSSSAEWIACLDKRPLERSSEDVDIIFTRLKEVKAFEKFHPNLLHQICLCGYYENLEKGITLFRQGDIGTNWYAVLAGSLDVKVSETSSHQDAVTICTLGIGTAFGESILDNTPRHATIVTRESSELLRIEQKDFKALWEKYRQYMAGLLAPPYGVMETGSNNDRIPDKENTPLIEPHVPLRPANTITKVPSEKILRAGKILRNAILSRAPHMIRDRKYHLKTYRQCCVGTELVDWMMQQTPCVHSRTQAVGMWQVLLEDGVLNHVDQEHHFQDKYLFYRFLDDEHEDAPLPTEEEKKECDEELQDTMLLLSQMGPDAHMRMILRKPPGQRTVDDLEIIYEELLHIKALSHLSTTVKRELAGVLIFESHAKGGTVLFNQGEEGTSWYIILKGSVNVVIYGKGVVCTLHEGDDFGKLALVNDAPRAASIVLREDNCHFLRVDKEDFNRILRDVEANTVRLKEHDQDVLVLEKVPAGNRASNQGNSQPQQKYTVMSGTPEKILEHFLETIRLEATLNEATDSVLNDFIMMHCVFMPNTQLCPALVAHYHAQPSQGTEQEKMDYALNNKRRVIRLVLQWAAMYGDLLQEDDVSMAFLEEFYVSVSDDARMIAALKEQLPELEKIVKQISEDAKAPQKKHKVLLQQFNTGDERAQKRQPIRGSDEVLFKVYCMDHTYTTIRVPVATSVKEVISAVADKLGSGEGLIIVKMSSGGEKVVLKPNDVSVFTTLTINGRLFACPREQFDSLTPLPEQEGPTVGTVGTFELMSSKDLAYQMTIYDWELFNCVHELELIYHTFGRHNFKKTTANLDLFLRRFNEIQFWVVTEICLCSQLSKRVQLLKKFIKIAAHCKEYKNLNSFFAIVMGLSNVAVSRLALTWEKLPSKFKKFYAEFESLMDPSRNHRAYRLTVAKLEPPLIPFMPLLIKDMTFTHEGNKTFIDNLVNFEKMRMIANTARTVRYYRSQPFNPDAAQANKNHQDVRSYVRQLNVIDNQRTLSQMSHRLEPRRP
log2 fold change [1]: -0.367 | log2 fold change [2]: 0.156 | log2 fold change [3]: 0.061 | log2 fold change [4]: -0.023 | log2 fold change [5]: 0.433 | log2 fold change [6]: 0.018 | log2 fold change [7]: 0.147 | log2 fold change [9]: 0.196 | log2 fold change [11]: -0.061 | log2 fold change [12]: 0.047 | log2 fold change [13]: -0.24 | log2 fold change [14]: -0.804 (active) | log2 fold change [15]: 0.104 | log2 fold change [16]: 0.38 | log2 fold change [17]: -0.088 | log2 fold change [18]: -0.041 | log2 fold change [19]: -0.212 | log2 fold change [20]: 0.543

RBM23 isoform 2 (UniProt Q86U06)
Sequence of UniProt Q86U06 (Q86U06 whole entry, looked up): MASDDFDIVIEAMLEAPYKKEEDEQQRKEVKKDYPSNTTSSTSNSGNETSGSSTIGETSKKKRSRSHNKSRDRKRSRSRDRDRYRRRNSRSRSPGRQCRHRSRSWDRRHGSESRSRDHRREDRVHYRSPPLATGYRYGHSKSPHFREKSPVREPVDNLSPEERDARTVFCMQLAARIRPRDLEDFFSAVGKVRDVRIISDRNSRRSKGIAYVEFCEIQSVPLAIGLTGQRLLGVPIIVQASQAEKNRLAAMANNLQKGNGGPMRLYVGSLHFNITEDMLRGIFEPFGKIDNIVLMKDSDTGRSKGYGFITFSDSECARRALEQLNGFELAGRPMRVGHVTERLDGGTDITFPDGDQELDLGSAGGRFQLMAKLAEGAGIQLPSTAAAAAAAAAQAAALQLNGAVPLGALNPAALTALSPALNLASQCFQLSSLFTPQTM
log2 fold change [1]: -0.056 | log2 fold change [2]: -0.084 | log2 fold change [3]: 0.133 | log2 fold change [4]: -0.037 | log2 fold change [5]: 0.181 | log2 fold change [6]: 0.335 | log2 fold change [7]: -0.003 | log2 fold change [8]: 0.11 | log2 fold change [9]: 0.137 | log2 fold change [10]: 0.057 | log2 fold change [11]: 0.056 | log2 fold change [12]: -0.053 | log2 fold change [13]: -0.076 | log2 fold change [14]: 0.044 | log2 fold change [15]: -0.008 | log2 fold change [16]: 0.272 | log2 fold change [17]: 0.053 | log2 fold change [18]: 0.489 (active) | log2 fold change [19]: -0.114 | log2 fold change [20]: 0.083

S100A6 (UniProt P06703)
log2 fold change [1]: 0.084 | log2 fold change [2]: -0.044 | log2 fold change [3]: 0.018 | log2 fold change [4]: -0.017 | log2 fold change [5]: -0.126 | log2 fold change [6]: -0.173 | log2 fold change [7]: 0.023 | log2 fold change [9]: -0.038 | log2 fold change [11]: 0.069 | log2 fold change [13]: 0.119 | log2 fold change [14]: 0.088 | log2 fold change [15]: 0 | log2 fold change [16]: 0.207 | log2 fold change [17]: -0.038 | log2 fold change [18]: -0.017 | log2 fold change [20]: -0.119

RECQL4 (UniProt O94761)
log2 fold change [1]: 0.042 | log2 fold change [2]: -0.045 | log2 fold change [3]: 0.104 | log2 fold change [4]: 0.049 | log2 fold change [5]: -0.02 | log2 fold change [6]: 0.023 | log2 fold change [7]: 0.056 | log2 fold change [8]: 0.028 | log2 fold change [10]: 0.065 | log2 fold change [12]: -0.032 | log2 fold change [13]: -0.079 | log2 fold change [14]: -0.039 | log2 fold change [15]: 0.061 | log2 fold change [16]: -0.472 (active) | log2 fold change [17]: -0.014 | log2 fold change [18]: 0.029 | log2 fold change [19]: -0.099 | log2 fold change [20]: 0.146

RETSAT (UniProt Q6NUM9)
Sequence of UniProt Q6NUM9 (Q6NUM9 whole entry, looked up): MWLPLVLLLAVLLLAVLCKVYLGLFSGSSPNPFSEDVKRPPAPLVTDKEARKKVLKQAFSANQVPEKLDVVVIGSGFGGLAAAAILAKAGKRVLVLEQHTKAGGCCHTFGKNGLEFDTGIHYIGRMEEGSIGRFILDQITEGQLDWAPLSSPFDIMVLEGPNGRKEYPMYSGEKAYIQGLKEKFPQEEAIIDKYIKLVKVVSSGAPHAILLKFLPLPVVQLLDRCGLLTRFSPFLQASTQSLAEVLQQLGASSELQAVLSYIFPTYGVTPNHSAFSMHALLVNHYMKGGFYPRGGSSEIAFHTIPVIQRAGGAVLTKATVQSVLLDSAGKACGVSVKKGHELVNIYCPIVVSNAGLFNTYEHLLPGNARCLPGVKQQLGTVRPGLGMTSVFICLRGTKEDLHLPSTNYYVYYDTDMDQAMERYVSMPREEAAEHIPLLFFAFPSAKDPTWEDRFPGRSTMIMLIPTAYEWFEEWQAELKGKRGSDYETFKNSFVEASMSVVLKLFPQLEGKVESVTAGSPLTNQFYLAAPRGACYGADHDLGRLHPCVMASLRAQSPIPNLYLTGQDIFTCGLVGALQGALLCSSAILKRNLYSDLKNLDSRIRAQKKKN
log2 fold change [1]: -0.114 | log2 fold change [2]: 0.179 | log2 fold change [3]: -0.071 | log2 fold change [4]: -0.045 | log2 fold change [5]: 0.402 | log2 fold change [6]: 0.079 | log2 fold change [7]: 0.025 | log2 fold change [9]: -0.059 | log2 fold change [11]: 0.056 | log2 fold change [12]: -0.048 | log2 fold change [13]: -0.329 | log2 fold change [14]: -0.159 | log2 fold change [15]: 0.039 | log2 fold change [16]: 0.167 | log2 fold change [17]: -0.024 | log2 fold change [18]: 0.006 | log2 fold change [19]: -0.097 | log2 fold change [20]: 0.391

RECQL5 (UniProt O94762)
Sequence of UniProt O94762 (O94762 whole entry, looked up): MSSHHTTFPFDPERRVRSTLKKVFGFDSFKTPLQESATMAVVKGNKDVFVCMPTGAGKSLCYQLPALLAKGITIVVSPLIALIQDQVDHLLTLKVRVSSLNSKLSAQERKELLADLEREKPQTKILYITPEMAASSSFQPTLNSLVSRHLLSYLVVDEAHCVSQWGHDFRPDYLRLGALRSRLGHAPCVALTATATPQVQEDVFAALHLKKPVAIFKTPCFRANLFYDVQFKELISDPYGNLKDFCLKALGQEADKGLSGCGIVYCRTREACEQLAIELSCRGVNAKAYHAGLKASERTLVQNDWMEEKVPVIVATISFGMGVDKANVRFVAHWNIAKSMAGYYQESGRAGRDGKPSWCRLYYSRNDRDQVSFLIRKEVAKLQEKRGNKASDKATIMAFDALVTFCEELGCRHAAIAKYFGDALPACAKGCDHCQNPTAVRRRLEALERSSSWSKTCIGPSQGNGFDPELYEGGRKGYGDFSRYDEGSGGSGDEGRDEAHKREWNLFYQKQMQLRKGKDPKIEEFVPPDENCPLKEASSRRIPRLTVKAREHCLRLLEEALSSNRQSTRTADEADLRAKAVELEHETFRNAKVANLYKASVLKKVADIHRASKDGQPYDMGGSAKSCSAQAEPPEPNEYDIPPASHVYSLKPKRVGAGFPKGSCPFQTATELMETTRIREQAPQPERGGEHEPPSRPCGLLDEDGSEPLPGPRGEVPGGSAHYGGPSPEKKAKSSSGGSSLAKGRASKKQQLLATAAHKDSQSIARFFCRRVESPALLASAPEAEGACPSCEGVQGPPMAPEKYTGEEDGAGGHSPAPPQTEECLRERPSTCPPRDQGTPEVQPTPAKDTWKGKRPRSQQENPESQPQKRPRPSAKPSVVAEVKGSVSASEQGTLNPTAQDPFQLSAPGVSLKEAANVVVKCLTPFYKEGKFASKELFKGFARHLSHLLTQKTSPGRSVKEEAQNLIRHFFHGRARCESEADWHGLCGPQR
log2 fold change [1]: 0.057 | log2 fold change [2]: -0.053 | log2 fold change [3]: -0.071 | log2 fold change [4]: 0.068 | log2 fold change [5]: 0.074 | log2 fold change [6]: 0.225 | log2 fold change [7]: 0.016 | log2 fold change [8]: -0.003 | log2 fold change [9]: 0.09 | log2 fold change [10]: 0.03 | log2 fold change [11]: 0.277 | log2 fold change [12]: 0.06 | log2 fold change [13]: 0.049 | log2 fold change [14]: 0.084 | log2 fold change [15]: 0.029 | log2 fold change [16]: -0.15 | log2 fold change [17]: 0.031 | log2 fold change [18]: -0.008 | log2 fold change [19]: -0.062 | log2 fold change [20]: -0.09
